Measurements published in PubChem BioAssay.
Activity calls are given as the source filed them.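 How the source made its calls, unless noted: active means primary screen hit whose calcium fluorescence ratio, in both repeats, exceeds the weak agonist control mean by 3 SD; inactive means the rest.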

Tested on: TRPC4 (transient receptor potential cation channel C4 beta), mouse
Test: positive allosteric modulators of mouse TRPC4, confirmation, cell-based, second round, Fluo-4, HEK293 TRPC4beta/mu-opioid, 1 µM (AID 2554;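 active means primary screen hit whose fluorescence ratio, in both repeats, exceeds the weak agonist control mean by 3 SD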)
Details: DAMGO EC20, Fluo-4 calcium flux, at 1 µM; active compounds read high

SMILES | outcome | potentiation
Cc1ccccc1Cn1c(=N)n(CC(O)c2ccco2)c2ccccc21 (stereo not drawn) | inactive | 
CN1CCN(c2ccc(NC(=O)c3ccc(-c4ccc(Cl)cc4)o3)cc2)CC1 | inactive | 
COc1cc(C(F)(F)F)nc2c(Br)c(C(C)(C)C)nn12 | inactive | 
Clc1cccc(C[n+]2cc(-c3ccccc3)n3c2CCC3)c1 | inactive | 
COC(=O)c1ccc(CSc2nc3ccccc3c(=O)n2CC(C)C)o1 | inactive | 
CN(C)c1ccc(NC(=O)CN2C3CCCC2CC(NC(=O)c2ccccc2)C3)cc1 (stereo not drawn) | inactive | 
Cc1ccn2c(CNCCCn3cccn3)c(C(=O)N3CCCCCC3)nc2c1 | inactive | 
O=C(O)c1ccc(N/N=C/c2ccc(-c3cccc(Cl)c3)o2)cc1 | inactive | 
NS(=O)(=O)c1ccc(CCNCc2ccccc2OCc2ccc(Cl)cc2)cc1 | inactive | 
CCCCn1c(NCCO)nc2ccccc21 | inactive | 
CCCOc1ccc(-c2nc(SCc3ccccc3)[nH]c(=O)c2C#N)cc1OC | inactive | 
NC(=O)c1nsc(C(=O)N(Cc2ccccc2Cl)C(C(=O)NCC2CCCO2)c2ccc(O)cc2)c1N (stereo not drawn) | inactive | 
N#Cc1cccc2c1-c1ccccc1/C2=N/NC(N)=O | inactive | 
CCCn1c(NC(=O)c2ccc(Cl)c(S(=O)(=O)N3CCCC3)c2)nc2ccccc21 |  | 10% (active)
CCOC(=O)C(C)Sc1nc2c(c(=O)[nH]c(=O)n2C)n1Cc1ccc(Cl)cc1 (stereo not drawn) | inactive | 
OCCNc1nc2ccccc2n1CCN1CCCCC1 | inactive | 
Cc1cc(N2CCC(C)CC2)nc2cccc(O)c12 | inactive | 
CCCN1C2=NCCN2c2cc(C)c(C)cc21 | inactive | 
COc1ccc(C2NC(C(=O)O)Cc3c2[nH]c2ccccc32)cc1CN1CCN(c2ccc(F)cc2)CC1 (stereo not drawn) | inactive | 
COc1cc(CNC2CCCC2)cc(Cl)c1OCc1ccc(F)cc1 | inactive | 

SMILES | outcome | potentiation
CC1CCN(C(C)C(=O)Nc2ccccc2-c2ccccc2)CC1 (stereo not drawn) | inactive | 
COc1cccc(C(=O)C2CCCN(Cc3cccn3-c3ccccn3)C2)c1 (stereo not drawn) | inactive | 
N=c1c2c(n(Cc3ccccc3)c3c1CCC3)CCC2 | inactive | 
OCC1(CCCc2ccccc2)CCN(Cc2cc(F)ccc2F)CC1 | inactive | 
N#Cc1c(NC(=O)C2CC(Cl)=CCC2C(=O)O)sc2c1CCCCC2 (stereo not drawn) | inactive | 
c1ccc2[nH]c(CCCCc3nc4ccccc4[nH]3)nc2c1 | inactive | 
CN(C)CCN1C(=O)C2C(C(=O)Nc3cc(Cl)cc(Cl)c3)C3C=CC2(O3)C1C(=O)NC1CCCCC1 (stereo not drawn) | inactive | 
CCc1cccc(OCC(=O)Nc2ccc(C(=O)O)cc2NC(=O)COc2cccc(CC)c2)c1 | inactive | 
CCc1ccc2nc(N=C(N)N)nc(C)c2c1 | inactive | 
C=CCOc1ccc(Br)cc1CNC(C)(C)CO | inactive | 
O=c1c2ccccc2[nH]c(=S)n1CCN1CCN(Cc2ccccc2)CC1 | inactive | 
CN(CC(=O)NC1CCCc2ccccc21)C1CCCCC1 (stereo not drawn) | inactive | 
Cc1cc(C(=O)N/N=C\c2cc(C(C)(C)C)ccc2O)n[nH]1 | inactive | 
CC1(C)CC2CC(C)(CN2C(=O)c2cc(-c3ccc(O)cc3)on2)C1 (stereo not drawn) | inactive | 
OCC1(Cc2ccccc2)CCCN(Cc2cnn(-c3ccccc3)c2)C1 (stereo not drawn) | inactive | 
CCOc1ccccc1CN1CCC(n2nccc2NC(=O)CCc2ccccc2)CC1 | inactive | 
CCCOc1cccc(C(=O)NCCNC(=O)c2ccco2)c1 | inactive | 
Brc1ccc(CN2C3=NCCCN3c3ccccc32)cc1 | inactive | 
Cc1[nH]n(C)c(=O)c1C(=O)c1c(-c2c(Cl)cccc2Cl)noc1C | inactive | 

Tested on: TRPC4 beta (transient receptor potential cation channel C4), mouse
Test: positive allosteric modulators of mouse TRPC4, confirmation, cell-based, Fluo-4, HEK293 TRPC4beta/mu-opioid (AID 2555)
Details: DAMGO EC20, Fluo-4 calcium flux, at 10 µM; active compounds read high

SMILES | outcome | potentiation
Cc1ccccc1Cn1c(=N)n(CC(O)c2ccco2)c2ccccc21 (stereo not drawn) | inactive | 
CN1CCN(c2ccc(NC(=O)c3ccc(-c4ccc(Cl)cc4)o3)cc2)CC1 | inactive | 
COc1cc(C(F)(F)F)nc2c(Br)c(C(C)(C)C)nn12 | inactive | 
Clc1cccc(C[n+]2cc(-c3ccccc3)n3c2CCC3)c1 | inactive | 
COC(=O)c1ccc(CSc2nc3ccccc3c(=O)n2CC(C)C)o1 | inactive | 
CN(C)c1ccc(NC(=O)CN2C3CCCC2CC(NC(=O)c2ccccc2)C3)cc1 (stereo not drawn) | inactive | 
Cc1ccn2c(CNCCCn3cccn3)c(C(=O)N3CCCCCC3)nc2c1 | inactive | 
O=C(O)c1ccc(N/N=C/c2ccc(-c3cccc(Cl)c3)o2)cc1 | inactive | 
NS(=O)(=O)c1ccc(CCNCc2ccccc2OCc2ccc(Cl)cc2)cc1 | inactive | 
CCCCn1c(NCCO)nc2ccccc21 | inactive | 
CCCOc1ccc(-c2nc(SCc3ccccc3)[nH]c(=O)c2C#N)cc1OC | inactive | 
NC(=O)c1nsc(C(=O)N(Cc2ccccc2Cl)C(C(=O)NCC2CCCO2)c2ccc(O)cc2)c1N (stereo not drawn) | inactive | 
N#Cc1cccc2c1-c1ccccc1/C2=N/NC(N)=O | inactive | 
CCCn1c(NC(=O)c2ccc(Cl)c(S(=O)(=O)N3CCCC3)c2)nc2ccccc21 |  | 24% (active)
CCOC(=O)C(C)Sc1nc2c(c(=O)[nH]c(=O)n2C)n1Cc1ccc(Cl)cc1 (stereo not drawn) | inactive | 
OCCNc1nc2ccccc2n1CCN1CCCCC1 | inactive | 
Cc1cc(N2CCC(C)CC2)nc2cccc(O)c12 | inactive | 
CCCN1C2=NCCN2c2cc(C)c(C)cc21 | inactive | 
COc1ccc(C2NC(C(=O)O)Cc3c2[nH]c2ccccc32)cc1CN1CCN(c2ccc(F)cc2)CC1 (stereo not drawn) | inactive | 
COc1cc(CNC2CCCC2)cc(Cl)c1OCc1ccc(F)cc1 | inactive | 

SMILES | outcome | potentiation
CC1CCN(C(C)C(=O)Nc2ccccc2-c2ccccc2)CC1 (stereo not drawn) | inactive | 
COc1cccc(C(=O)C2CCCN(Cc3cccn3-c3ccccn3)C2)c1 (stereo not drawn) | inactive | 
N=c1c2c(n(Cc3ccccc3)c3c1CCC3)CCC2 | inactive | 
OCC1(CCCc2ccccc2)CCN(Cc2cc(F)ccc2F)CC1 | inactive | 
N#Cc1c(NC(=O)C2CC(Cl)=CCC2C(=O)O)sc2c1CCCCC2 (stereo not drawn) | inactive | 
c1ccc2[nH]c(CCCCc3nc4ccccc4[nH]3)nc2c1 | inactive | 
CN(C)CCN1C(=O)C2C(C(=O)Nc3cc(Cl)cc(Cl)c3)C3C=CC2(O3)C1C(=O)NC1CCCCC1 (stereo not drawn) | inactive | 
CCc1cccc(OCC(=O)Nc2ccc(C(=O)O)cc2NC(=O)COc2cccc(CC)c2)c1 | inactive | 
CCc1ccc2nc(N=C(N)N)nc(C)c2c1 | inactive | 
C=CCOc1ccc(Br)cc1CNC(C)(C)CO | inactive | 
O=c1c2ccccc2[nH]c(=S)n1CCN1CCN(Cc2ccccc2)CC1 | inactive | 
CN(CC(=O)NC1CCCc2ccccc21)C1CCCCC1 (stereo not drawn) | inactive | 
Cc1cc(C(=O)N/N=C\c2cc(C(C)(C)C)ccc2O)n[nH]1 | inactive | 
CC1(C)CC2CC(C)(CN2C(=O)c2cc(-c3ccc(O)cc3)on2)C1 (stereo not drawn) | inactive | 
OCC1(Cc2ccccc2)CCCN(Cc2cnn(-c3ccccc3)c2)C1 (stereo not drawn) | inactive | 
CCOc1ccccc1CN1CCC(n2nccc2NC(=O)CCc2ccccc2)CC1 | inactive | 
CCCOc1cccc(C(=O)NCCNC(=O)c2ccco2)c1 | inactive | 
Brc1ccc(CN2C3=NCCCN3c3ccccc32)cc1 | inactive | 
Cc1[nH]n(C)c(=O)c1C(=O)c1c(-c2c(Cl)cccc2Cl)noc1C | inactive | 
